From ChEMBL document CHEMBL1961873, “Compounds: GSK PKIS; Assays: Nanosyn kinase panel” (2012) come the findings set out here.

In general, inhibition refers to the drop in the measured response relative to a control, in per cent.

The target of experiment [1] is Protein kinase C gamma type (Homo sapiens) (UniProt P05129). Particulars: at 1 µM.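 Also: each value is an averaged percent inhibition of the enzyme.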
Experiment [2] has as its target T1, Protein kinase C iota type (Homo sapiens) (UniProt P41743).
T1 sequence (whole entry): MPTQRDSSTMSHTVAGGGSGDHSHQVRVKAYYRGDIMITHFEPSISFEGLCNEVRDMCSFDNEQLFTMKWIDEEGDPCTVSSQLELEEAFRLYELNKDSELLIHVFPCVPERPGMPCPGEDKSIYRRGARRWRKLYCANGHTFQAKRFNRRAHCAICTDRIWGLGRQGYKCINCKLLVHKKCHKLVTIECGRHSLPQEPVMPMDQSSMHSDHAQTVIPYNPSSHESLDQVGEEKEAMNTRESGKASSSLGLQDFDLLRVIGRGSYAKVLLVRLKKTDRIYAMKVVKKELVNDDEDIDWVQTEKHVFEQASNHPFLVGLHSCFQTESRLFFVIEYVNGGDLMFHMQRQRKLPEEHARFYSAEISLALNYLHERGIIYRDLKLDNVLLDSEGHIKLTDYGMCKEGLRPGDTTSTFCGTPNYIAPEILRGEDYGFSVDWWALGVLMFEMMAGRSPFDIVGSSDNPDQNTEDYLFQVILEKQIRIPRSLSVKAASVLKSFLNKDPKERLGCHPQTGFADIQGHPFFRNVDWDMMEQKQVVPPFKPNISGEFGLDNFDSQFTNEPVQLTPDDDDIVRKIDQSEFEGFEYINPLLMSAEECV
Particulars: at 0.1 µM.

The target of experiment [3] is T1, Protein kinase C iota type (Homo sapiens). As to conditions: at 1 µM.
In experiment [4] the target is Protein kinase C theta type (Homo sapiens) (UniProt Q04759). Particulars: at 0.1 µM.
The target is the same in experiment [5]. Particulars: at 1 µM.
Experiment [6] addresses Protein kinase C beta type (Homo sapiens) (UniProt P05771). Particulars: at 0.1 µM.
For experiment [7] the target is unchanged. As to conditions: at 1 µM.
In experiment [8] the target is T2, Serine/threonine-protein kinase D1 (Homo sapiens) (UniProt Q15139).
T2 sequence (whole entry): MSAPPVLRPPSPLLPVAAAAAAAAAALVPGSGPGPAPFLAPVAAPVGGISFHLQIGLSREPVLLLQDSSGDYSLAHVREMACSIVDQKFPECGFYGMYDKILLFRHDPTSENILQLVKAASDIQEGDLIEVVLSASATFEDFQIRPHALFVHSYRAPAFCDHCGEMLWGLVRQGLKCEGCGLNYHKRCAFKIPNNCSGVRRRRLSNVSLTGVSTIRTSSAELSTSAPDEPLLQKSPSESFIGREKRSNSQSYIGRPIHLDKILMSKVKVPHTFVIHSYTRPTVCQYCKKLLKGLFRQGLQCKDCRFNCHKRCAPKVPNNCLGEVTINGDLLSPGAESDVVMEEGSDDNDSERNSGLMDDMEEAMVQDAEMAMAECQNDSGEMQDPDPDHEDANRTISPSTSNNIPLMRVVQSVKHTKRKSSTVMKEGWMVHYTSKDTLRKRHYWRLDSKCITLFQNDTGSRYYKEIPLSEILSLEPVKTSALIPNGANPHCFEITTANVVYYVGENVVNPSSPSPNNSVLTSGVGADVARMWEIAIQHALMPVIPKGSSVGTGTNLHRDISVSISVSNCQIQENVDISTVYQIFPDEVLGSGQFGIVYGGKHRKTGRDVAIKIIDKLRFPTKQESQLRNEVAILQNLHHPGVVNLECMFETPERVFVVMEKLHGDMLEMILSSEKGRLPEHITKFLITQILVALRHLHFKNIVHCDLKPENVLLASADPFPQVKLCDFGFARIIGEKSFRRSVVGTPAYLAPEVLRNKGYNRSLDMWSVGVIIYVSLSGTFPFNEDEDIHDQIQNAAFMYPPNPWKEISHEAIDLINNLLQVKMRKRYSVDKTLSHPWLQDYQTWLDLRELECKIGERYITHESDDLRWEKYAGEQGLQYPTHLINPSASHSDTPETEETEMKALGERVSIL
Particulars: at 0.1 µM.

In experiment [9] the target is T2, Serine/threonine-protein kinase D1 (Homo sapiens). Particulars: at 1 µM.
Experiment [10] addresses T3, Serine/threonine-protein kinase D2 (Homo sapiens) (UniProt Q9BZL6).
T3 sequence (whole entry): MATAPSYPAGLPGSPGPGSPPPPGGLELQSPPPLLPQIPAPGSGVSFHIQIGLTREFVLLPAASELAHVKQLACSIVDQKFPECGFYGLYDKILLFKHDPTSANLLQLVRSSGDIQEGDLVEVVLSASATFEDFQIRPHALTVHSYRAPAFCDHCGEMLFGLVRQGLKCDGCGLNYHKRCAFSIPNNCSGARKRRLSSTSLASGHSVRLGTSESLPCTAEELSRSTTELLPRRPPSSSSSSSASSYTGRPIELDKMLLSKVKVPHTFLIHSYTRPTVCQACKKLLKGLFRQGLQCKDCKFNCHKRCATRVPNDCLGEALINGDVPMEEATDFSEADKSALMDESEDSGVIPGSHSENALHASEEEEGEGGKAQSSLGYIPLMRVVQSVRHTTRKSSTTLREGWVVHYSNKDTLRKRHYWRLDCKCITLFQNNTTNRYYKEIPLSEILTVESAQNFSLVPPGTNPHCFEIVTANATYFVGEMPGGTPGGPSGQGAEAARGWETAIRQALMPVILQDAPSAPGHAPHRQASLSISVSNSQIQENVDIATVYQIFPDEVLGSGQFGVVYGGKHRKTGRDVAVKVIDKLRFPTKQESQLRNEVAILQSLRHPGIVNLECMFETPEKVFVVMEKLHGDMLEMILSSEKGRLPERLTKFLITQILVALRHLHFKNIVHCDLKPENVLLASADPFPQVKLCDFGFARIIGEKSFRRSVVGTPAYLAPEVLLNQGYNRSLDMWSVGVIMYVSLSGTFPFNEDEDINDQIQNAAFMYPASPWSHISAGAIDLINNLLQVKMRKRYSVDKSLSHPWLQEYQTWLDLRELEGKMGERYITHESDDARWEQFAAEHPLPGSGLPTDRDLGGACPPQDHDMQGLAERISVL
Particulars: at 0.1 µM.

For experiment [11], the target named is T3, Serine/threonine-protein kinase D2 (Homo sapiens). As to conditions: at 1 µM.
The target in experiment [12] is T4, Serine/threonine-protein kinase D3 (Homo sapiens) (UniProt O94806).
T4 sequence (whole entry): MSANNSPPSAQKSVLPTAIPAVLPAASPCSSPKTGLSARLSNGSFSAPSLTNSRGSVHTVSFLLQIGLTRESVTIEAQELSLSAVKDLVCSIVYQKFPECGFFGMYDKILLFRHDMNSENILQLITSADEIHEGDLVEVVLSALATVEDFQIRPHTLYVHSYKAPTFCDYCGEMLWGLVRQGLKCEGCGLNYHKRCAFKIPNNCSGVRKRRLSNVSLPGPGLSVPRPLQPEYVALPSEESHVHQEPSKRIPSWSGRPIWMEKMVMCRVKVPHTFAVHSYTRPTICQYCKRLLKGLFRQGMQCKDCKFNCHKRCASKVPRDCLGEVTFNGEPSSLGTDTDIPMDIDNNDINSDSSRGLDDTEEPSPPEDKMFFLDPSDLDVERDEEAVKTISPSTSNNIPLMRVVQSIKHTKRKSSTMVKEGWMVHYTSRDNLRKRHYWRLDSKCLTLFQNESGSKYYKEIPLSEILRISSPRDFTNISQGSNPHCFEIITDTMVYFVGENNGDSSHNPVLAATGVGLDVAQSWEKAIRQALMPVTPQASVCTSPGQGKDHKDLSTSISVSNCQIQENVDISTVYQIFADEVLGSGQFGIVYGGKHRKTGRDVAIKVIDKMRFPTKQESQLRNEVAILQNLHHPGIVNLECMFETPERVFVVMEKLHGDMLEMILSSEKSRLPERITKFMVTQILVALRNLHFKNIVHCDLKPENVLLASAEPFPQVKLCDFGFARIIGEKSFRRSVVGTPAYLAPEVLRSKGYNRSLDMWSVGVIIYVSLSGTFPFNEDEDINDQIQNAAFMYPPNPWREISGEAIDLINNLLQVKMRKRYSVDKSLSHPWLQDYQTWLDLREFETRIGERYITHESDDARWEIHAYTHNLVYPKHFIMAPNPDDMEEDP
As to conditions: at 0.1 µM.

In experiment [13] the target is T4, Serine/threonine-protein kinase D3 (Homo sapiens). Particulars: at 1 µM.
Experiment [14] has as its target T5, cGMP-dependent protein kinase 1 (Homo sapiens) (UniProt Q13976).
T5 sequence (whole entry): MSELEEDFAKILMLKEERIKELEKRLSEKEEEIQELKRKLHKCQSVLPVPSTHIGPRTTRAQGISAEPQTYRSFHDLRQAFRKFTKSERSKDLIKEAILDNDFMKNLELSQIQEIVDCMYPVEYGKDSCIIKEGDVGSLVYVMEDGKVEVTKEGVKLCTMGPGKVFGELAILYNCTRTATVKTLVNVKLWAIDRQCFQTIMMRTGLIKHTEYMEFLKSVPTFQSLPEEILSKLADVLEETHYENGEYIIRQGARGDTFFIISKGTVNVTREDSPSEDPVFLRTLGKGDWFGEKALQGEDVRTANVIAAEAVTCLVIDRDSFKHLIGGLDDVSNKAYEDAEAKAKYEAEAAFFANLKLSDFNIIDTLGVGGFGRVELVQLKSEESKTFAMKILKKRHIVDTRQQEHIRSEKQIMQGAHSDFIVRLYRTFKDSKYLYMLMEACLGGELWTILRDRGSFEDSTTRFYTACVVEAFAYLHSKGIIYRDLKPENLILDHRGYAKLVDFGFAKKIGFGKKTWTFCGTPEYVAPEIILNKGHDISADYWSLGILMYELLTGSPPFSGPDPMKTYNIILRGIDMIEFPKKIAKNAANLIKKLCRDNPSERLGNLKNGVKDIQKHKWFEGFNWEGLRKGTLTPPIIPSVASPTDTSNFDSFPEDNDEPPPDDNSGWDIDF
Particulars: at 0.1 µM.

The target in experiment [15] is T5, cGMP-dependent protein kinase 1 (Homo sapiens). As to conditions: at 1 µM.
Experiment [16] has as its target T6, cGMP-dependent protein kinase 2 (Homo sapiens) (UniProt Q13237).
T6 sequence (whole entry): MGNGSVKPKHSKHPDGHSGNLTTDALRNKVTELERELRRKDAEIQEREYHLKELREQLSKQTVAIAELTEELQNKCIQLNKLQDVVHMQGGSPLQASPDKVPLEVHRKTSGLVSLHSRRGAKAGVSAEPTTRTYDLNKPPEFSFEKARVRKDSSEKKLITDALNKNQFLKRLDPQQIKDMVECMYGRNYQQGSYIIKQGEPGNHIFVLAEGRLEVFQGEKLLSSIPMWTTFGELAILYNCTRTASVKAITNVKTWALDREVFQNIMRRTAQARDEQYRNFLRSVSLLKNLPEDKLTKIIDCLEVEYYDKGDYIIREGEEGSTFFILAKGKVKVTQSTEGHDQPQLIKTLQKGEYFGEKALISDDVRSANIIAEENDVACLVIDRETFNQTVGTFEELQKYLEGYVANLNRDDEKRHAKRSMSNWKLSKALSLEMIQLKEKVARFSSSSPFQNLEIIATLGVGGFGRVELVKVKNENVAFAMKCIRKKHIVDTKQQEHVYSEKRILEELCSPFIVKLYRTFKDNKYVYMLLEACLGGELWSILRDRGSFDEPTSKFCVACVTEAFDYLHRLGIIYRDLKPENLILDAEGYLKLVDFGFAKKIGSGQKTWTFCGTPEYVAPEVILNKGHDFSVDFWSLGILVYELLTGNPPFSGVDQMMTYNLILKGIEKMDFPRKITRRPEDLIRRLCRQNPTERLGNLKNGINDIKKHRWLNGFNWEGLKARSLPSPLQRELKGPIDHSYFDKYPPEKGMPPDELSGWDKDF
Particulars: at 0.1 µM.

Experiment [17] concerns the target T6, cGMP-dependent protein kinase 2 (Homo sapiens). Particulars: at 1 µM.
The target in experiment [18] is T7, cAMP-dependent protein kinase catalytic subunit PRKX (Homo sapiens) (UniProt P51817).
T7 sequence (whole entry): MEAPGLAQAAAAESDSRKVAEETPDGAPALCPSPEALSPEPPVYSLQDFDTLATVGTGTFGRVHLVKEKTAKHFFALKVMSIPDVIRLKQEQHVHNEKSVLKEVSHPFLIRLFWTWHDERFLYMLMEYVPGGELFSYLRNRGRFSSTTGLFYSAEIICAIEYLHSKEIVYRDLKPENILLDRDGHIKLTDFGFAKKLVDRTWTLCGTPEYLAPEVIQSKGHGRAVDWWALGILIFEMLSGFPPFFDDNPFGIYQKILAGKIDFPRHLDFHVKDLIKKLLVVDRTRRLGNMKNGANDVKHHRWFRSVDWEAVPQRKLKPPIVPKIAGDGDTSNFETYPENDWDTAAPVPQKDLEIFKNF
As to conditions: at 0.1 µM.

For experiment [19], the target named is T7, cAMP-dependent protein kinase catalytic subunit PRKX (Homo sapiens). As to conditions: at 1 µM.
The target in experiment [20] is Rho-associated protein kinase 1 (Homo sapiens) (UniProt Q13464). Particulars: at 0.1 µM.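 Also: values are mean percent inhibition of ROCK1.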
Rho-associated protein kinase 1 (Homo sapiens), sequence (Q13464 2-1354 limits assumed): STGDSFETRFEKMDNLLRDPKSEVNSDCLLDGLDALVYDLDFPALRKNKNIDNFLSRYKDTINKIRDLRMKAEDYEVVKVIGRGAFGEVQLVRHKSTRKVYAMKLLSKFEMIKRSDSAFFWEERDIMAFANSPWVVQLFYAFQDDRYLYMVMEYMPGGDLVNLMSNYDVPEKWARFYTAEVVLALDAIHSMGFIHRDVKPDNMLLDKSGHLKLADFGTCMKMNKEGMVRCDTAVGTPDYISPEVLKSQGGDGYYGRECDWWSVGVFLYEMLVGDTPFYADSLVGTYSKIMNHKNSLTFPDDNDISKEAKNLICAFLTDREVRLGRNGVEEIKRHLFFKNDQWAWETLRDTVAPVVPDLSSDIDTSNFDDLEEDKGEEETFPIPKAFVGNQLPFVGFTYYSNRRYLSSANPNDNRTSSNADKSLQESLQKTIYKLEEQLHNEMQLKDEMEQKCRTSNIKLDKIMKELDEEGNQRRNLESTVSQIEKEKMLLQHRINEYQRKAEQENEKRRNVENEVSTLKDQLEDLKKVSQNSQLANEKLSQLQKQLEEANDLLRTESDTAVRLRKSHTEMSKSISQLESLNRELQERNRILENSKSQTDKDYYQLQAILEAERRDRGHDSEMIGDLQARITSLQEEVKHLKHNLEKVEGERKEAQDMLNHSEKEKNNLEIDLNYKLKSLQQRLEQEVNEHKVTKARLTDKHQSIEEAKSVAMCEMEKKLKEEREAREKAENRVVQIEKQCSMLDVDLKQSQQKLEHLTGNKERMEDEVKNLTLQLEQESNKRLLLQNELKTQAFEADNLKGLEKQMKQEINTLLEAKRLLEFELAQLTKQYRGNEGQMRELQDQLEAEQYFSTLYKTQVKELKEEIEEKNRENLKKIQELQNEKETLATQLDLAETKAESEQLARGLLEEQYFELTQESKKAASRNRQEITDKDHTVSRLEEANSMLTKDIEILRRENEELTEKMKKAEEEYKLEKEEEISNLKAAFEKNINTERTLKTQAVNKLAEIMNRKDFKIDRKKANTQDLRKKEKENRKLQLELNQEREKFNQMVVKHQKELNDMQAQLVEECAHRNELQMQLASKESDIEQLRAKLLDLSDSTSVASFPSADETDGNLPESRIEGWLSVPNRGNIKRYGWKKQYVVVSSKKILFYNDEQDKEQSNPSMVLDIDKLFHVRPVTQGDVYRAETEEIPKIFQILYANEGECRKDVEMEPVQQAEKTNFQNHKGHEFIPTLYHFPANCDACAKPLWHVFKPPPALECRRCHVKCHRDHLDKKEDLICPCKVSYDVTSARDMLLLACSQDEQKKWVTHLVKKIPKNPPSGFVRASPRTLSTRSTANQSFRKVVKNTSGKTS

Protein kinase C beta type (Homo sapiens), sequence (P05771 2-671 limits assumed): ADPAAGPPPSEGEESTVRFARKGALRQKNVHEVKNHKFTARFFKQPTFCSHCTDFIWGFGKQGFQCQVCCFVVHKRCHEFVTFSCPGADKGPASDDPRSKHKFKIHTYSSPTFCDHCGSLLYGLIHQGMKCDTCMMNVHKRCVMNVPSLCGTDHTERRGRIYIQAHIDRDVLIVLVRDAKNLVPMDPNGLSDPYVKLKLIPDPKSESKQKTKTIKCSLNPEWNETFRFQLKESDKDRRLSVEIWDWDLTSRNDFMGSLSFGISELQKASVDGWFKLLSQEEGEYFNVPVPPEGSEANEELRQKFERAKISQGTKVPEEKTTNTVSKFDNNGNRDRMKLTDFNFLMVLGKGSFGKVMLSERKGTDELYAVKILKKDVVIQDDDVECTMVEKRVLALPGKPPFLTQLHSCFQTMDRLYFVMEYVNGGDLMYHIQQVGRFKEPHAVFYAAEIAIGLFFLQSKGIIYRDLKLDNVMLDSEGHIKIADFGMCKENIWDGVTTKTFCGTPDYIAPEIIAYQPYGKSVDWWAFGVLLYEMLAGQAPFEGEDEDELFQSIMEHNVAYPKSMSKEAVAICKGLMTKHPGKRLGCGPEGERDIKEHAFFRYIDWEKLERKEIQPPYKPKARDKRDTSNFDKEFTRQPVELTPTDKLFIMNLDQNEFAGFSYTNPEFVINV
Protein kinase C theta type (Homo sapiens), sequence (Q04759 whole entry, looked up): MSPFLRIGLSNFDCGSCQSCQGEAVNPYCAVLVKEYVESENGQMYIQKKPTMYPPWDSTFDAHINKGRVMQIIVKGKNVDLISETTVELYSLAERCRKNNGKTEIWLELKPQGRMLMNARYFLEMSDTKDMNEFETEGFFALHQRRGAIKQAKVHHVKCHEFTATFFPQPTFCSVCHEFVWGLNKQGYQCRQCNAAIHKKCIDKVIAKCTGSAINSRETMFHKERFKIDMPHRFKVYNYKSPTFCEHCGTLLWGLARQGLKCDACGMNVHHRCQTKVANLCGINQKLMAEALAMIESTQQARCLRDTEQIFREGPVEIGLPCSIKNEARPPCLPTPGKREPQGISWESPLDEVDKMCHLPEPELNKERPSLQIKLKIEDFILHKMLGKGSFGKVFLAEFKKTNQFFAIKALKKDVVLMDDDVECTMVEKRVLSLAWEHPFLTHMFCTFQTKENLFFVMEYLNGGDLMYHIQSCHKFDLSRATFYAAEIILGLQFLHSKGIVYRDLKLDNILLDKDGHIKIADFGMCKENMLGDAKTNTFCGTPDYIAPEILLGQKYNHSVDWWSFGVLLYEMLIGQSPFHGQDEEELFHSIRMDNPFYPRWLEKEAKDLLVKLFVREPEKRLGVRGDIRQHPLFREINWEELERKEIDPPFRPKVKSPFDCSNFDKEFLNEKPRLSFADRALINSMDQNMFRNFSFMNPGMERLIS

Regarding `COC(=O)Nc1nc2cc(Oc3ccc(NC(=O)Nc4ccccc4)cc3)ccc2[nH]1`, the inhibition in experiment [1] is 4.89%; in experiment [2], -0.48%; in [3] it was -0.69%; in [4] it was 1.38%; in experiment [5], 2.87%; in [6], 0.28%. The inhibition in experiment [7] was found to be 0.72%; in experiment [8], 2.86%; in [9] it was 3.15%; in [10], 2.3%; in [11] it was 2.45%; in experiment [12] it was 2.48%. In addition, the inhibition worked out at 2.79% in [13]; 0.72% in [14]; 2.97% in experiment [15]; 1.5% in experiment [16]; 1.55% in [17]; 2.09% in experiment [18]. In addition, the inhibition in experiment [19] was 3.93%; in [20], 2.24%.
As to `NS(=O)(=O)c1cccc(N/C=C2\C(=O)Nc3ccccc32)c1`, the inhibition in experiment [1] was 3.27%; in experiment [2] it was 1.82%; in [3] it was 2.43%; in experiment [4], 2.17%; in [5], 1.6%; in experiment [6] it was 1.9%. For the same compound, the inhibition in [7] is 3.11%; in experiment [8], 3.72%; in experiment [9] it was 11%; in experiment [10], 3.88%; in [11] it was 11%; in experiment [12], 5%. For the same compound, the inhibition turned out to be 9.04% in experiment [13]; 3.34% in experiment [14]; 4.68% in [15]; 1.91% in [16]; 7.34% in experiment [17]; 1.79% in [18]. The inhibition was 2.25% in experiment [19] and 1.58% in experiment [20].
